The text below walks through data of PubChem BioAssay (EPA / NIEHS).

Where a structure was tested more than once in an assay, its records may differ in their call. Active and inactive are the calls of the source. The calls were made as follows: active = hit-call score of the fitted dose curve at least 0.9, where 1 is the maximum; inactive = score below 0.9.

Read-out in test [1]: Interleukin-1 alpha (IL1a), IL1A (gene 3552)
The experiment in a line: BSK_KF3CT_IL1a: BioMAP Diversity Plus: KF3CT Assay for Interleukin-1 alpha (IL1a) Biomarker Activity (AID 2283070). The conditions noted are these: primary human keratinocytes with fibroblasts; actives raise or lower the signal. The method, boiled down:
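Human keratinocyte plus foreskin fibroblast primary co-culture, sampled 24 h after chemical dosing. IL-1a measured by ELISA; responses fitted bidirectionally against DMSO baseline (negative control), so gain or loss of signal both count.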

Read-out in test [2]: TIMP metallopeptidase inhibitor 2 (TIMP2), TIMP2 (gene 7077)
The experiment in a line: BSK_KF3CT_TIMP2: BioMAP Diversity Plus: KF3CT Assay for TIMP metallopeptidase inhibitor 2 (TIMP2) Biomarker Activity (AID 2283071). Conditions: primary human keratinocytes with fibroblasts; actives raise or lower the signal. The gist of the method: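 Cells: human keratinocytes co-cultured with foreskin fibroblasts. Treat with chemical, 24 h. Measure TIMP-2 by ELISA; fit curves bidirectionally vs DMSO baseline.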

Read-out in test [3]: C-C motif chemokine 2 (Homo sapiens) (UniProt P13500)
The experiment in a line: BSK_KF3CT_MCP1: BioMAP Diversity Plus: KF3CT Assay for Monocyte Chemoattractant Protein 1 (MCP1/CCL2) Biomarker Activity (AID 2283073). Conditions: primary human keratinocytes with fibroblasts; actives raise or lower the signal. The gist of the method: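 ELISA read-out of MCP-1, 24 h post-dose, in primary human skin keratinocytes co-cultured with fibroblasts. Parallel SRB staining monitors cytotoxicity; changes fitted both directions relative to DMSO.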

Read-out in test [4]: Matrix Metallopeptidase 9 (MMP9), MMP9 (gene 4318)
The experiment in a line: BSK_KF3CT_MMP9: BioMAP Diversity Plus: KF3CT Assay for Matrix Metallopeptidase 9 (MMP9) Biomarker Activity (AID 2283074). The conditions noted are these: primary human keratinocytes with fibroblasts; actives raise or lower the signal. The method, boiled down: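 Keratinocyte plus foreskin fibroblast human primary skin co-culture was dosed with chemical and MMP-9 was quantified by ELISA 24 h later. Bidirectional curve fitting used DMSO as negative control and activity baseline.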

Read-out in test [5]: urokinase plasminogen activator (uPA), PLAU (gene 5328)
The experiment in a line: BSK_KF3CT_uPA: BioMAP Diversity Plus: KF3CT Assay for urokinase plasminogen activator (uPA) Biomarker Activity (AID 2283075). The conditions noted are these: primary human keratinocytes with fibroblasts; actives raise or lower the signal. The gist of the method:
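Human keratinocyte plus foreskin fibroblast primary co-culture exposed to chemical for 24 h. uPA levels were quantified by ELISA, and activity was fitted bidirectionally against a DMSO negative-control baseline.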

Read-out in test [6]: CD40, CD40 (gene 958)
The experiment in a line: BSK_LPS_CD40: BioMAP Diversity Plus: LPS Assay for CD40 Biomarker Activity (AID 2283076). The conditions noted are these: primary human HUVEC with PBMC; actives raise or lower the signal. The gist of the method:
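In the LPS system of human endothelial cells with peripheral blood mononuclear cells, CD40 levels were read by ELISA 24 h post-treatment. Signal changes in either direction were fitted against the DMSO baseline, with parallel SRB protein staining.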

Read-out in test [7]: Interleukin-8 (IL8), CXCL8 (gene 3576)
The experiment in a line: BSK_LPS_IL8: BioMAP Diversity Plus: LPS Assay for Interleukin-8 (IL8) Biomarker Activity (AID 2283078). Conditions: primary human HUVEC with PBMC; actives raise or lower the signal. The method, boiled down:
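ELISA read-out of IL-8 after 24 h chemical treatment of LPS-activated endothelial/PBMC human primary co-cultures. Changes either up or down relative to DMSO; overt cytotoxicity checked by sulforhodamine B staining in parallel wells.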

The nature of test [8]: BSK_LPS_SRB: Viability Assessment in the BioMAP Diversity Plus: LPS Assay (AID 2283079).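 Also: total protein by sulforhodamine B absorbance as a cytotoxicity measure; measured one day after compound addition.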 The conditions noted are these: primary human HUVEC with PBMC. The gist of the method:
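SRB viability endpoint: cells fixed with 10% TCA, stained with 0.1% SRB, read at 560 nm, 24 h post-dose. HUVEC/PBMC co-culture; signal change in either direction scored relative to DMSO.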

Test [9] in a line: BSK_LPS_PGE2: BioMAP Diversity Plus: LPS Assay for Prostaglandin E2 (PGE2) Biomarker Activity (AID 2283082). The conditions noted are these: primary human HUVEC with PBMC; actives raise or lower the signal. The gist of the method:
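LPS-activated HUVEC/PBMC co-culture; cmpd dosed, 24 h; PGE2 by ELISA; bidirectional fit vs DMSO; SRB (0.1%, TCA-fixed, 560 nm) in parallel plates for overt cytotox.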

Read-out in test [10]: Macrophage colony-stimulating factor (MCSF), CSF1 (gene 1435)
The experiment in a line: BSK_LPS_MCSF: BioMAP Diversity Plus: LPS Assay for Macrophage colony-stimulating factor (MCSF) Biomarker Activity (AID 2283083). Conditions: primary human HUVEC with PBMC; actives raise or lower the signal. The gist of the method: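 Bidirectional fitting against DMSO was applied to M-CSF levels read by ELISA at 24 h post-dose. The system pairs human umbilical vein endothelium with peripheral blood mononuclear cells; parallel SRB staining tracked cytotoxicity.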

Read-out in test [11]: Tissue Factor, F3 (gene 2152)
The experiment in a line: BSK_LPS_TissueFactor: BioMAP Diversity Plus: LPS Assay for Tissue Factor Biomarker Activity (AID 2283084). Conditions: primary human HUVEC with PBMC; actives raise or lower the signal. The gist of the method:
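Compound was added to an endothelial cell/PBMC co-culture, and after 24 h tissue factor (CD142) was read by ELISA. Gain or loss of signal was fitted against a DMSO baseline, and parallel SRB staining (560 nm) tracked overt cytotoxicity.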

Read-out in test [12]: Tumor necrosis factor (Homo sapiens) (UniProt P01375)
The experiment in a line: BSK_LPS_TNFa: BioMAP Diversity Plus: LPS Assay for Tumour Necrosis Factor alpha (TNFa) Biomarker Activity (AID 2283085). Conditions: primary human HUVEC with PBMC; actives raise or lower the signal. The method, boiled down: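 Read-out is ELISA of TNFa in primary human endothelial cell–PBMC co-cultures at 24 h after compound. Activity in either direction was fitted against DMSO.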

Read-out in test [13]: Vascular cell adhesion molecule 1 (VCAM1), VCAM1 (gene 7412)
The experiment in a line: BSK_LPS_VCAM1: BioMAP Diversity Plus: LPS Assay for Vascular cell adhesion molecule 1 (VCAM1) Biomarker Activity (AID 2283086). Conditions: primary human HUVEC with PBMC; actives raise or lower the signal. The gist of the method:
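HUVEC + PBMC co-culture, LPS system; compound 24 h; VCAM-1 by ELISA; bidirectional fit vs DMSO control; parallel SRB (0.1%, TCA-fixed, 560 nm) for cytotoxicity.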

Read-out in another test: CD38, CD38 (gene 952)
The experiment in a line: BSK_SAg_CD38: BioMAP Diversity Plus: SAg Assay for CD38 Biomarker Activity (AID 2283087). The conditions noted are these: primary human HUVEC with PBMC; actives raise or lower the signal. The gist of the method: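 Human HUVEC plus PBMC co-culture stimulated with superantigen; CD38 measured by ELISA 24 h after chemical dosing. Fluorescence read-out, bidirectional fit against DMSO; cytotoxicity tracked in parallel by SRB and Alamar Blue.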

Read-out in test [14]: CD40, CD40 (gene 958)
The experiment in a line: BSK_SAg_CD40: BioMAP Diversity Plus: SAg Assay for CD40 Biomarker Activity (AID 2283088). The conditions noted are these: primary human HUVEC with PBMC; actives raise or lower the signal. The gist of the method:
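CD40 is measured by fluorescence ELISA in an endothelial/PBMC primary human co-culture at 24 h post-dose. Fitting is bidirectional, DMSO baseline. Parallel SRB staining (560 nm) flags cytotoxicity.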

Read-out in another test: CD69, CD69 (gene 969)
The experiment in a line: BSK_SAg_CD69: BioMAP Diversity Plus: SAg Assay for CD69 Biomarker Activity (AID 2283089). The conditions noted are these: primary human HUVEC with PBMC; actives raise or lower the signal. The gist of the method: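 ELISA, fluorescence read-out: CD69 on human umbilical vein endothelial cell + PBMC co-culture, 24 h post-dosing. Gain or loss of signal fitted bidirectionally against DMSO baseline.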

Read-out in test [15]: Interleukin-1 alpha (IL1a), IL1A (gene 3552)
The experiment in a line: BSK_LPS_IL1a: BioMAP Diversity Plus: LPS Assay for Interleukin-1 alpha (IL1a) Biomarker Activity (AID 2283080). The conditions noted are these: primary human HUVEC with PBMC; actives raise or lower the signal. The gist of the method:
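Readout is IL-1a level by ELISA, 24 h post-dose, fitted as gain or loss relative to DMSO. System: LPS-activated human primary co-culture of vascular endothelium and peripheral blood mononuclear cells, with parallel SRB total-protein cytotoxicity.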

Tumor necrosis factor (Homo sapiens), sequence (P01375 whole entry, looked up): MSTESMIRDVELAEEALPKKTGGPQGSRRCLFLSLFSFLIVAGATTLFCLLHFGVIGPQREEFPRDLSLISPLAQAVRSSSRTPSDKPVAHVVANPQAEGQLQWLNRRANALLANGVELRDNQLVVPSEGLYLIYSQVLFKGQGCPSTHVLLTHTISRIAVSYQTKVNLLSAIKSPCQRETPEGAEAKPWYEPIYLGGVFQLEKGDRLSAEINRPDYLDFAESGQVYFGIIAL

Regarding `O=C(O)C(F)(F)C(F)(F)C(F)(F)C(F)(F)C(=O)O`, the outcome in [1] is “inactive”; in test [2] it was “inactive”; in test [3], “inactive”; in test [4] it was “inactive”; in [5], “inactive”; in the test with CD40, CD40 (gene 958) [6] it was “inactive”. The outcome in test [7], in [8], in test [9], in [10], in test [11] and in test [12] was inactive. The outcome in test [13] was “inactive”; with CD38, CD38 (gene 952) it was “inactive”; with CD40, CD40 (gene 958) [14] it was “inactive”; in the test with CD69, CD69 (gene 969), “inactive”. Also, the half-maximal activity concentration (AC50) – broadly, the concentration at which the activity in the assay is half-maximal – in [7] is 30 µM (active).

For `CCCCCC1=CCCC1=O`, the outcome in [1] is “inactive”; in [2], “inactive”; in test [3] it was “inactive”; in test [4], “inactive”; in test [5], “inactive”; with CD40, CD40 (gene 958) [6], “inactive”. Besides, the outcome in [7], in test [8], in test [15], in test [9], in [10] and in test [11] was inactive. The outcome in test [12] is “inactive”; with CD38, CD38 (gene 952), “inactive”; in the test with CD40, CD40 (gene 958) [14], “inactive”; with CD69, CD69 (gene 969), “inactive”. Besides, in [13], the AC50 is 24 µM (active).

In the case of `CCCCCCC=O`, the outcome in test [1] is “inactive”; in test [2], “inactive”; in test [3], “inactive”; in test [4], “inactive”; in test [5], “inactive”; in the test with CD40, CD40 (gene 958) [6] it was “inactive”. The result in [7], in test [8], in [15], in [9], in [10] and in [11] was inactive. In addition, the outcome in test [12] was “inactive”; in test [13] it was “inactive”; with CD38, CD38 (gene 952), “inactive”; with CD40, CD40 (gene 958) [14], “inactive”; with CD69, CD69 (gene 969), “inactive”.
